Screening data from PubChem.
L3MBTL1 block = blocks human L3MBTL1; AlphaScreen L3MBTL1–H3K9me1 peptide binding; Potency, µM (series often up to 57.1 µM), for the others: at the highest dose activity, negative = inhibition, most hits filed as inhibitors; 230,000 compounds, 0.66% hits; AID 485360; further: potency means the concentration at half of the fitted maximal effect; on the % scale 0 is the no-effect control and ±100 the full control effect; nearly all actives have a fitted effect of over 60% in size
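L3MBTL1 (50 nM) pre-complexed 30 min with biotinylated H3(1-15)K9me1 peptide (75 nM), then compounds added for 30 min at room temperature; AlphaScreen streptavidin donor/nickel chelate acceptor beads (10 ug/mL final) read after 30 min dark incubation.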
G9a inh = G9a (human) methyltransferase inhibition | Q96KQ7 | G9a H3K9 monomethylation, AlphaScreen, 2 h | Potency, µM (series often up to 102 µM), without a hit: at the top dose activity, negative = inhibition, most hits filed as inhibitors | 350,000 compounds, 8.8% hits; further: potency means the concentration at half of the fitted maximal effect; on the % scale 0 is the no-effect control and ±100 the full control effect; nearly all actives have a fitted effect of over 75% in size
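Quantitative HTS format: methyltransferase activity on a biotin-tagged H3K9 peptide is measured by AlphaScreen, using a rabbit anti-monomethyl-H3K9 antibody with streptavidin donor and anti-IgG acceptor beads. Final levels are 20 nM enzyme, 500 nM peptide, 20 uM SAM; 2 h RT.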
HP1b chromo inh = blocks HP1-beta chromodomain binding to methylated histone tails; P83916; 390,000 compounds, 0.56% hits; AlphaScreen HP1-beta / biotin-H3K9me3 peptide binding; AID 540317; Potency, µM (highest dose often 114 µM), without a hit: at the highest dose activity change, negative = inhibition, most hits filed as inhibitors; further: potency means the concentration at half of the fitted maximal effect; nearly all actives have a fitted effect of over 70% in size
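HP1-beta protein (50 nM final) preincubated 30 min at room temperature with biotinylated H3(1-18)K9me3 peptide (50 nM) in PBS pH 7.4, 0.01% Tween-20, then compound added for 30 min. AlphaScreen streptavidin donor/nickel chelate acceptor beads (10 ug/mL final), 30 min dark, luminescence read.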
PI5P4K alpha inh = blocks human PI5P4K alpha kinase activity. P48426. PI5P4Kalpha enzyme, ADP-Glo luminescence, 60 min; stronger effect = lower value. max response, %. 330,000 compounds, 1.2% hits. AID 652105; active means max response of -50% or lower; inconclusive means between -30% and -50%; inactive means -30% or higher; further: value at the top dose of about 77 µM; on the % scale 0 is the no-effect control and ±100 the full control effect
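PI5P4Kalpha ADP-Glo assay; 5 microM ATP final; 60 min RT reaction; HEPES pH 7.4/EGTA/CHAPS, 5% DMSO; controls lacking substrate or enzyme; luminescent end-point.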
BAZ2B inh = blocks human BAZ2B; AlphaScreen BAZ2B-H3K14Ac peptide displacement; Potency, µM (doses to about 114 µM), inactives show at the highest dose activity change, negative = inhibition, actives largely listed as inhibitors; 360,000 compounds, 4.4% hits; Q9UIF8; AID 504333; further: potency means the concentration at half of the fitted maximal effect; on the % scale 0 is the no-effect control and ±100 the full control effect; nearly all actives have a fitted effect of over 60% in size
Target sequence (Q9UIF8 whole entry, looked up): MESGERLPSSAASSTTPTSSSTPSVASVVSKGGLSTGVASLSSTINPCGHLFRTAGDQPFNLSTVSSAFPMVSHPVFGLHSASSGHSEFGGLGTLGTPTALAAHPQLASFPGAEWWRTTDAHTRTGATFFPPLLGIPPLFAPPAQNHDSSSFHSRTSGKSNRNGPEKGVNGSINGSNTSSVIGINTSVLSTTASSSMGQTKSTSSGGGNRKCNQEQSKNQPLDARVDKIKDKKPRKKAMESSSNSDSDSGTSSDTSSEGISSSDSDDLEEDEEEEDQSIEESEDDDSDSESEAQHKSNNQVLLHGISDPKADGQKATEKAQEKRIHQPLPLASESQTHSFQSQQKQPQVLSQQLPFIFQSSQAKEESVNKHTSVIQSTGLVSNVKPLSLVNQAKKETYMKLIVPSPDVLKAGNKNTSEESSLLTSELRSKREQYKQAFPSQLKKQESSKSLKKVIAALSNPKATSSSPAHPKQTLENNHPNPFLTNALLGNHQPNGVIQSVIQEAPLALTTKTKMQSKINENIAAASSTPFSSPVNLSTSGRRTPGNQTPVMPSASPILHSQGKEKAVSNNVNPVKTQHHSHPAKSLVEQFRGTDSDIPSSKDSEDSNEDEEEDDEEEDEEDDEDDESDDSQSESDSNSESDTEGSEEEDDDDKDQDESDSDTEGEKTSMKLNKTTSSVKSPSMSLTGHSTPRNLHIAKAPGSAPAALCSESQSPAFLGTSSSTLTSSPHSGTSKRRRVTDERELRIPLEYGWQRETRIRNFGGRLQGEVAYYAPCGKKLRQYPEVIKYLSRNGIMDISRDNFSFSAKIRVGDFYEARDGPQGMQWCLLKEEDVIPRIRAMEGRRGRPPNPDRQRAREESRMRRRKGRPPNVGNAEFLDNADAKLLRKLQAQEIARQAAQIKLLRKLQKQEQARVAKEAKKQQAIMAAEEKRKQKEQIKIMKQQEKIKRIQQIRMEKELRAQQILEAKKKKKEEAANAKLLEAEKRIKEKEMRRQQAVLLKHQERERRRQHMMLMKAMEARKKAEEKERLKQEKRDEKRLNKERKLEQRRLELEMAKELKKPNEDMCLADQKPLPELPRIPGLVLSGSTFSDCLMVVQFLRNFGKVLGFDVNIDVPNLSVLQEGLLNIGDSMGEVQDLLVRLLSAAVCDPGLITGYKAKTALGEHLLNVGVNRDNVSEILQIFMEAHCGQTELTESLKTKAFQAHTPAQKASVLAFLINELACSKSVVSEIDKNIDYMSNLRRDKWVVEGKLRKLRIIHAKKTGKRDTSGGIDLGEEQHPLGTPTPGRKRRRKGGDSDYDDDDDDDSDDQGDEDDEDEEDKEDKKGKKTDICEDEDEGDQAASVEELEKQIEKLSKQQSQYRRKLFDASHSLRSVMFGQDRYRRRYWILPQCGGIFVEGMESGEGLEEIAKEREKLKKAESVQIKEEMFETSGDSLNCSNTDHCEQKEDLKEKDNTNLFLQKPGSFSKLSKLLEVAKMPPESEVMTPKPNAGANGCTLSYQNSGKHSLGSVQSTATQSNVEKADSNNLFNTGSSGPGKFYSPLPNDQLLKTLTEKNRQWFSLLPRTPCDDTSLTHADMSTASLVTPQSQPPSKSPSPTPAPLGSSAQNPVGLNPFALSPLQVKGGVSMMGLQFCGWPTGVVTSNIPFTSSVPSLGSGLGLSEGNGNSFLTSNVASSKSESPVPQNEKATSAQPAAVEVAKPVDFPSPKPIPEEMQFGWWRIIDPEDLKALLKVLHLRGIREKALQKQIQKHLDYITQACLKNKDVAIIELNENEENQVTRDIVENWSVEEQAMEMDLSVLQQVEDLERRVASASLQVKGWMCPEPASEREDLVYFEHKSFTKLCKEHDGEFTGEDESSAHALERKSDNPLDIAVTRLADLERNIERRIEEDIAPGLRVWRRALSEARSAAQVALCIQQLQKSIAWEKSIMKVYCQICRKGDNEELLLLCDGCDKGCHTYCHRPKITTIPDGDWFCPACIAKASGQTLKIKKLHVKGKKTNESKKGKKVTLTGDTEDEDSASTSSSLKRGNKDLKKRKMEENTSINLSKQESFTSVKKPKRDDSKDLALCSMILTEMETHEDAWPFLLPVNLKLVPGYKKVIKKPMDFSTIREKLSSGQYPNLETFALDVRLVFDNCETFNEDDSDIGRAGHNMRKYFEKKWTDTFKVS
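Protein-peptide AlphaScreen: BAZ2B 50 nM, b-H3K14Ac 50 nM, 1x PBS pH 7.4 + 0.01% Tween-20. Preincubation 30 min RT; cpd 30 min RT (top 110 uM); beads 20 min RT, light-protected.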
JMJD2A Tudor inh = blocks the human JMJD2A Tudor domain; AlphaScreen JMJD2A-Tudor / H3K4me3 peptide binding; 390,000 compounds, 4.4% hits; O75164; Potency, µM (doses to about 114 µM), without a hit: top-dose activity change, negative = inhibition, hits mostly inhibitors; further: potency means the concentration at half of the fitted maximal effect; on the % scale 0 is the no-effect control and ±100 the full control effect; nearly all actives have a fitted effect of over 50% in size
Numbers without * were called inactive; ? = inconclusive; . = no result given; [ ] = remark or other dose. Sampled rows, rich in hits. Any-hit rate of the full collection: about 11%. Unless noted, the call rests on the fitted dose curve; in most records, active means well fitted inhibition curve with a large enough effect; inconclusive means small, poorly fitted or top-dose-only effect; inactive means no such curve, though single readings can be large or run the other way.

SMILES | L3MBTL1 block | G9a inh | HP1b chromo inh | PI5P4K alpha inh | BAZ2B inh | JMJD2A Tudor inh
COc1ccc(NC2CCCN(C(=O)c3ccc4[nH]c(C)c(C)c4c3)C2)cc1OC (stereo unspecified) | . | . | -8% | 3 | 45µM* | ?
COc1ccc(Cn2c(CNS(=O)(=O)c3ccc(C)c(C)c3)nc3cccnc32)cc1 | . | 41%[59 µM] | 9%[57 µM] | . | -4% | -29%
COc1cc(C(=S)N2CCCC2)ccc1O | 5% | 14µM* | -26% | . | -6% | -1%
COc1cc2c(cc1OC)CN(Cc1cc(OC)c(O)c(OC)c1)CC2 | 0% | 32µM* | 57% | 4 | -11% | -3%
O=C(CBr)Nc1c2c(nn1-c1ccccc1)CSC2 | . | 22µM* | 34%[57 µM] | -16 | -15%[57.1 µM] | -27%
CC(=O)NCCOc1cccc(OCCNC(C)=O)c1 | -5% | 11%[59 µM] | 35% | 5 | 7% | -14%
CCCCC(=O)Nc1sc(C(=O)N(CC)CC)c(C)c1C(=O)OC | 6% | 2.2µM* | ? | -22 | -18% | 71µM*
N#Cc1ccccc1NC(=O)CSc1ncn[nH]1 | . | -1%[59 µM] | 18% | . | 3% | -1%
Cc1noc(C)c1-c1nc(Nc2ccc(F)cc2)c2ccccc2n1 | . | 8%[0.501 µM] | . | . | . | .
Cn1cc(CN2CCc3c([nH]c4ccccc34)C2C(C)(C)C)cn1 (stereo unspecified) | -1% | . | 7% | 6 | -4% | -27%
CC(C)=CC(=O)Oc1ccc(C(=O)N(C)c2ccccc2I)cc1 | . | . | 40% | . | . | -14%
COc1ccccc1CNc1nc(C)c(C(=O)N(C)C)s1 | . | 14µM* | ? | -22 | -22% | -6%
COc1cccc(-c2oc3c(c2C(=O)OCCN(C)C)C(O)CCC3)c1 (stereo unspecified) | . | . | . | 1 | . | .
CCN1CCN(c2csc3ccc(Br)cc3c2=O)CC1 | . | ? | 30%[57 µM] | . | -20% | -14%
O=[N+]([O-])c1cc2c(cc1CN1CCN(CCOCCO)CC1)OCO2 | 2% | 79µM* | 29% | -1 | ? | ?
CN1CCN(c2ncnc3c2c(-c2ccccc2)cn3-c2ccc(F)cc2)CC1 | . | 45µM* | -16% | 21 | ? | ?
COc1ccccc1NS(=O)(=O)c1cccc(C(=O)N/N=C/c2c(C)nn(-c3ccccc3)c2N2CCCC2)c1 | -1% | -5%[59 µM] | 11% | -5 | -30% | -25%
Cc1ccnc(NCc2cc(Cl)cc(Cl)c2O)c1 | . | . | . | 2 | . | .
Cc1ccc(S(=O)(=O)CCC(=O)Nc2nnc(-c3ccco3)o2)cc1 | -12% | 25µM* | 28% | -5 | ? | 18µM*
CCn1c2ccccc2c2cc(NC(=O)COC(=O)c3ccccc3F)ccc21 | 1% | -8%[59 µM] | 22% | 5 | 4% | -7%
COc1ccc(CCN2C(=O)N(c3cccc(C)c3)C(=O)C2CC(=O)Nc2ccccc2)cc1OC (stereo unspecified) | . | -20%[59 µM] | 11% | . | -23% | -27%
COc1cc(C(=O)CC2(O)C(=O)N(Cc3ccccc3Cl)c3ccccc32)cc(OC)c1OC (stereo unspecified) | . | -13%[59 µM] | 20% | . | ? | -34%
COc1cc(C(=O)C(=O)c2ccc(O)c(OC)c2)ccc1O | -3% | 8%[12.7 µM] | 42% | 1 | -7% | -1%
O=C(CNC(=O)c1ccc(S(=O)(=O)N2CCCCC2)cc1)N/N=C/c1ccco1 | . | -19% | 19% | -7 | -21% | -13%
COc1ccc(N=Nc2c(N)nn(C)c2N)cc1 | . | . | 79µM* | -3 | . | ?
SMILES | L3MBTL1 block | G9a inh | HP1b chromo inh | PI5P4K alpha inh | BAZ2B inh | JMJD2A Tudor inh
CCC1(C)Cc2c(sc3nc(NC)n(C)c(=O)c23)CO1 (stereo unspecified) | -2% | 32µM* | 31% | -10 | ? | ?
COc1cc(NC(=S)NCc2cccnc2)cc(OC)c1OC | 2% | 7% | 40% | 3 | 1% | -3%
Cc1ccc(C)c(CN2C(=O)c3ccccc3S(=O)(=O)c3ccc(C(=O)N4CCN(C)CC4)cc32)c1 | . | 2%[59 µM] | 4%[57 µM] | 0 | 89µM* | -17%
O=C(/C=C/c1ccccc1)CC(=O)c1ccccc1O | -27% | 16µM* | -24% | 1 | ? | 25µM*
CCOC(=O)C1=C(CNCc2ccccc2)NC(=O)NC1c1ccc(C)cc1 (stereo unspecified) | . | ? | -5% | . | . | ?
CCN(C(=O)CSc1nc2ccccc2n1CC(C)C)c1c(N)n(Cc2ccccc2)c(=O)[nH]c1=O | . | . | 53% | 0 | . | -12%
CCCC[n+]1ccn(C2=C([O-])c3ccccc3C(=O)/C2=N\S(=O)(=O)c2ccc(Br)cc2)c1 | -7% | 45µM* | 18% | 2 | 89µM* | -12%
CC1CCCCN1CCCNC(=O)Cn1c(=O)c2cccn2c2ccccc21 (stereo unspecified) | . | 43% | 44% | 4 | 1% | -6%
CCCCn1c(N)c(N(CCOC)C(=O)CN2c3ccccc3CC2C)c(=O)[nH]c1=O (stereo unspecified) | -6% | 20µM* | 20% | -4 | -19% | -10%[57.1 µM]
CCC1CCC2(CC1)NC(CO)(CO)CO2 (stereo unspecified) | 3% | 11%[59 µM] | 22% | . | 9% | -3%
O=C(NNC(=O)c1cc2cc(Br)ccc2oc1=O)c1ccc(O)cc1O | . | -3% | 0% | 4 | 11µM* | ?
O=C(N/N=C/c1ccc2ncccc2c1)c1ccco1 | 2% | 14µM* | 2% | -77* | -16% | 79µM*
COc1ccc(CC(=O)NCc2n[nH]c(=S)n2-c2cccc(C)c2)cc1 | . | 11µM* | 35% | 0 | 3% | 7.9µM*
CCN(CC)CCNC(=O)c1ccc(NC(=O)c2ccc(Cl)c(S(=O)(=O)Nc3ccccc3OC)c2)cc1 | -5% | 50µM* | . | . | -28% | .
CCOC(=O)N1CCN(S(=O)(=O)c2ccc(C(=O)NNc3nc4cc(C)cc(C)c4s3)cc2)CC1 | ? | 50µM* | -12% | -8 | ? | ?
O=C(CSc1nnc(Nc2ccccc2F)s1)c1cc2ccccc2o1 | -9% | 7.9µM* | ? | ? | -11% | -32%
